Results on 27 compounds are retold here after PubChem BioAssay AID492993 (Johns Hopkins Ion Channel Center, 2010).

Broadly, the inhibition is how much of the control response was suppressed.

The campaign covered roughly 4,900 compounds. About 200 (4.1%) were called active.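 Rule for the calls: active = thallium signal drop more than 5 SD beyond the mean of the no-compound control wells, seen in both duplicate plates; inactive = the rest.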 The list is a sample of the results.

In the assay the target is Inward rectifier potassium channel 2 (Mus musculus) (UniProt P35561). Description: off-target Kir2.1 potassium flux block – cell-based, HEK293, thallium flux, selectivity assay for KCNK9 modulator project, confirmation (AID 492993).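 For inhibition: signal is fluorescence rise after thallium addition divided by baseline fluorescence; plate controls were assay buffer only for no effect and full block by chlorpromazine control for full effect.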 The conditions noted are these: Kir2.1 cells, FluxOR thallium flux fluorescence, at 10 µM; hits give high values.
Inward rectifier potassium channel 2 (Mus musculus), sequence (P35561 whole entry, looked up): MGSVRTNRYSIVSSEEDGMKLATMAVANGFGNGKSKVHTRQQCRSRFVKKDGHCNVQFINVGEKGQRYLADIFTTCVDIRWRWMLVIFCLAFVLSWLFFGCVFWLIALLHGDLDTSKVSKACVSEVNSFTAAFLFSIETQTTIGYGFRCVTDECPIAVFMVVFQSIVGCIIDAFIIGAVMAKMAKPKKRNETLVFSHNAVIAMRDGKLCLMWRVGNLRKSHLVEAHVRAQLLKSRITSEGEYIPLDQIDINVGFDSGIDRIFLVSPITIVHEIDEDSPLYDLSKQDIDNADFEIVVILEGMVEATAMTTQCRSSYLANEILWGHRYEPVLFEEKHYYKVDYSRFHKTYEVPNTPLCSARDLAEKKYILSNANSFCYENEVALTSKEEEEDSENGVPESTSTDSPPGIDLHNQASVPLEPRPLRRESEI
With `O=C(Nc1ccc(Cl)c(Cl)c1)N1CC=C(c2ccccc2)CC1`, the inhibition entry was “inactive”.

Take `Oc1ccc(/C=N/Nc2nc(-c3ccccc3F)nc3ccccc23)c(O)c1`: the inhibition entry was “inactive”. Then `CCC/C=C(\CCC)C(NC(=O)Cc1ccccc1)c1ccc(C(=O)OC)cc1` (configuration not stated), with “inactive”; and `N#Cc1nc(Cc2cccc3ccccc23)oc1NCc1ccc2c(c1)OCO2`, with 51% (active); and `CCCCC(=O)Nc1ccccc1N1CCN(c2ccc(F)cc2)CC1`, with “inactive”.

Take `O=C(COC(=O)c1ccccc1)Nc1ccccc1Sc1ccccc1`: the inhibition entry is “inactive”. Then `Cc1ccc(C2=Nc3c(ccc4ccccc34)C(c3ccncc3)=NN2)cc1`, with “inactive”; and `CCOC(=O)CSc1nc2c(sc(=S)n2CCc2ccccc2)c(=O)n1Cc1ccco1`, with “inactive”. As to `COc1cccc(-c2cc3nc4c(c(N5CCC6(CC5)OCCO6)n3n2)CCCC4)c1`, the inhibition entry was “inactive”.

For the compound `COc1ccc(C(=O)Nc2ccccc2C(=O)N/N=C/c2ccccc2OC)cc1`, the inhibition entry was “inactive”. For `O=C(CC(NC(=O)c1ccccc1)c1ccccc1)Nc1ccc(F)c(F)c1` (configuration not stated), the inhibition result is “inactive”. Then `CN(C)c1ccc(C(CNC(=O)c2ccc(F)cc2)c2c[nH]c3ccccc23)cc1` (configuration not stated), with “inactive”; and `COc1ccc(C(=O)C2CCCN(Cc3ccc4nonc4c3)C2)c(C)c1` (configuration not stated), with “inactive”; and `COc1ccc(C2CC(c3cccs3)=NN2c2ccccc2)cc1` (configuration not stated), with “inactive”. As for `COc1cc(Cl)ccc1OCc1cc(C(=O)N2CC[C@@H]3CCCC[C@H]3C2)no1`, the inhibition entry is “inactive”. Then `Cc1cc(C=O)c(C)n1-c1ccc(NC2CCCCC2)c([N+](=O)[O-])c1`, with “inactive”; and `CCc1nnc(NS(=O)(=O)c2ccc(NC(=S)NC(=O)/C=C/c3cccs3)cc2)s1`, with “inactive”. Then `CCCCCCCCn1c2c(c(=N)c3c1CCC3)CCCC2`, with 84% (active); and `Clc1ccc(COn2c(-c3ccc(Cl)cc3Cl)nc3ncccc32)cc1`, with “inactive”; and `COc1ccccc1N1CCN(c2ncnc3sc(C)c(-c4ccccc4)c23)CC1`, with “inactive”. In the case of `CCOC(=O)Cc1cc(=O)[nH]c(=O)[nH]1` it was “inactive”. As to `COc1ccc(NC(=O)CN(C)CC(=O)Nc2cccc(C(F)(F)F)c2)cc1`, the inhibition result is “inactive”. Then `COc1cc(Cl)c(S(=O)(=O)N2CCN(Cc3ccc4c(c3)OCO4)CC2)cc1Cl`, with “inactive”; and `Cc1ccc(C)c(NC(=S)NNC(=S)Nc2ccc(C(C)C)cc2)c1`, with “inactive”; and `O=C(Nn1c(SCc2ccc([N+](=O)[O-])cc2)nc2ccccc2c1=O)c1ccc(F)cc1`, with “inactive”. As for `O=C(COC(=O)c1c2c(nc3ccccc13)CCCC2)c1ccc(Br)s1`, the inhibition entry is “inactive”. In the case of `Cc1ccc(Cn2ccc(NC(=O)c3cc(C(C)C)on3)n2)cc1` it was “inactive”.
